Experimental data published in ChEMBL document CHEMBL2218924, “A broad activity screen in support of a chemogenomic map for kinase signalling research and drug discovery” (Biochem J, 2013).

How the values were obtained:
[1] = target: MAP kinase-activated protein kinase 2 (Homo sapiens) (UniProt P49137); settings: at 10 µM
[2] = target: Serine/threonine-protein kinase MARK1 (Homo sapiens) (UniProt Q9P0L2); settings: at 1 µM
[3] = target: Serine/threonine-protein kinase MARK1 (Homo sapiens) (UniProt Q9P0L2); settings: at 10 µM
[4] = target: Dual specificity mitogen-activated protein kinase kinase 1 (Homo sapiens) (UniProt Q02750); settings: at 1 µM
[5] = target: Dual specificity mitogen-activated protein kinase kinase 1 (Homo sapiens) (UniProt Q02750); settings: at 10 µM
[6] = target: Maternal embryonic leucine zipper kinase (Homo sapiens) (UniProt Q14680); settings: at 1 µM
[7] = target: Maternal embryonic leucine zipper kinase (Homo sapiens) (UniProt Q14680); settings: at 10 µM
[8] = target: Misshapen-like kinase 1 (Homo sapiens) (UniProt Q8N4C8); settings: at 1 µM
[9] = target: Misshapen-like kinase 1 (Homo sapiens) (UniProt Q8N4C8); settings: at 10 µM
[10] = target: MAP kinase-activated protein kinase 3 (Homo sapiens) (UniProt Q16644); settings: at 10 µM
MAP kinase-activated protein kinase 3 (Homo sapiens), sequence (Q16644 whole entry, looked up): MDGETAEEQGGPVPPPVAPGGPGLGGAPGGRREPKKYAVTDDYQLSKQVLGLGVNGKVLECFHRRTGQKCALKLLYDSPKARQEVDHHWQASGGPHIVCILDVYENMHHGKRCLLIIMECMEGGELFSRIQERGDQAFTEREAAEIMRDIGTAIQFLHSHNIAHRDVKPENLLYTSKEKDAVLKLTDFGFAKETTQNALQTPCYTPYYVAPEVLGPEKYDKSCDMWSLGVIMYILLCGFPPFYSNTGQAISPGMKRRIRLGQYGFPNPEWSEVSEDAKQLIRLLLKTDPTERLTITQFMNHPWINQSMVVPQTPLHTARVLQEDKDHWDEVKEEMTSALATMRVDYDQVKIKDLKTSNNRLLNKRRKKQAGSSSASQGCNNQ

Maternal embryonic leucine zipper kinase (Homo sapiens), sequence (Q14680 whole entry, looked up): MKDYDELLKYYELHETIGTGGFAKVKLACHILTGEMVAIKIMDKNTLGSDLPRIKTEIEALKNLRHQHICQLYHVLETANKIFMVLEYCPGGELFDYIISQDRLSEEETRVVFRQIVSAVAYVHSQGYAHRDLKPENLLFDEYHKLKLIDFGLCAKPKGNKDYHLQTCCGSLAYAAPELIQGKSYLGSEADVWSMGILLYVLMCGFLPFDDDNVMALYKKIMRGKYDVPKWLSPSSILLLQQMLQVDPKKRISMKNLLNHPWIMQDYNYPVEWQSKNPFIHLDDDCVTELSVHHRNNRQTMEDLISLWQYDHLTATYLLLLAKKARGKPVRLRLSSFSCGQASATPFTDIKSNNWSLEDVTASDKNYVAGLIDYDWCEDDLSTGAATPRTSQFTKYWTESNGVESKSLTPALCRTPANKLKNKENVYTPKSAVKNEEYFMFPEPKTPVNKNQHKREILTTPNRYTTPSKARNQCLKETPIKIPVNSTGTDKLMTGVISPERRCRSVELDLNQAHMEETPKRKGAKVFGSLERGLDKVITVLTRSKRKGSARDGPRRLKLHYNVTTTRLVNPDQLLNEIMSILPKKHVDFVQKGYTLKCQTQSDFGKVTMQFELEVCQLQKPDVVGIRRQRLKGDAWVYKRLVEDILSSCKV
Serine/threonine-protein kinase MARK1 (Homo sapiens), sequence (Q9P0L2 whole entry, looked up): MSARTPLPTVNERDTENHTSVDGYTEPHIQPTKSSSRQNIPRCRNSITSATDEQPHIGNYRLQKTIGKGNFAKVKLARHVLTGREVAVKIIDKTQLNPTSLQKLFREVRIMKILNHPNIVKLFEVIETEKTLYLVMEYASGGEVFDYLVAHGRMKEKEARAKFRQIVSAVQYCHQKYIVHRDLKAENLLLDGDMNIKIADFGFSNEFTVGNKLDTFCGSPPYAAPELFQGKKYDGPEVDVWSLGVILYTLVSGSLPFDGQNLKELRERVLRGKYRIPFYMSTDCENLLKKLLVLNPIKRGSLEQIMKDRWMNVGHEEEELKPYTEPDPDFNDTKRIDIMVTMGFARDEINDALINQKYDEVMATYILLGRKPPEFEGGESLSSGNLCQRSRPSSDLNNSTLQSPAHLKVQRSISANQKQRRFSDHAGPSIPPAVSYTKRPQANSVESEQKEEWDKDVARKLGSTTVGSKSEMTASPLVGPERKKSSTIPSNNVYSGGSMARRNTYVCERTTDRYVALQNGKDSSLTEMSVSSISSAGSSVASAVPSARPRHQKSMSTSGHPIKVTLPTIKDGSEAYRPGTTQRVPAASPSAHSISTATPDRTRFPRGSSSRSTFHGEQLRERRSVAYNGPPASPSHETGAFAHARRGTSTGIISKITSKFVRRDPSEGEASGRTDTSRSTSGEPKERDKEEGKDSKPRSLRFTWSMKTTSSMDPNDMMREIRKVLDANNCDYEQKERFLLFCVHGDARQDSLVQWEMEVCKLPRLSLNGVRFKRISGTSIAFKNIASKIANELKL
Dual specificity mitogen-activated protein kinase kinase 1 (Homo sapiens), sequence (Q02750 whole entry): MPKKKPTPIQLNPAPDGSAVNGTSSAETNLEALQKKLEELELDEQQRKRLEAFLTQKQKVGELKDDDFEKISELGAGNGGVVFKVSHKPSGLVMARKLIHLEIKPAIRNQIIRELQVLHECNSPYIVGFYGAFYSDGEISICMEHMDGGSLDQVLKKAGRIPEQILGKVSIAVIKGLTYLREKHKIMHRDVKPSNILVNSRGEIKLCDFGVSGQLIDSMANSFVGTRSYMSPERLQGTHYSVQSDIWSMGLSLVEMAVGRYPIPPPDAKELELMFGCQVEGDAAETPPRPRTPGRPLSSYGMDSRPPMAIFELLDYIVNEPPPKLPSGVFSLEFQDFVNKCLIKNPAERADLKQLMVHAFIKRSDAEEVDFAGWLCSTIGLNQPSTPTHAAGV
Misshapen-like kinase 1 (Homo sapiens), sequence (Q8N4C8 whole entry, looked up): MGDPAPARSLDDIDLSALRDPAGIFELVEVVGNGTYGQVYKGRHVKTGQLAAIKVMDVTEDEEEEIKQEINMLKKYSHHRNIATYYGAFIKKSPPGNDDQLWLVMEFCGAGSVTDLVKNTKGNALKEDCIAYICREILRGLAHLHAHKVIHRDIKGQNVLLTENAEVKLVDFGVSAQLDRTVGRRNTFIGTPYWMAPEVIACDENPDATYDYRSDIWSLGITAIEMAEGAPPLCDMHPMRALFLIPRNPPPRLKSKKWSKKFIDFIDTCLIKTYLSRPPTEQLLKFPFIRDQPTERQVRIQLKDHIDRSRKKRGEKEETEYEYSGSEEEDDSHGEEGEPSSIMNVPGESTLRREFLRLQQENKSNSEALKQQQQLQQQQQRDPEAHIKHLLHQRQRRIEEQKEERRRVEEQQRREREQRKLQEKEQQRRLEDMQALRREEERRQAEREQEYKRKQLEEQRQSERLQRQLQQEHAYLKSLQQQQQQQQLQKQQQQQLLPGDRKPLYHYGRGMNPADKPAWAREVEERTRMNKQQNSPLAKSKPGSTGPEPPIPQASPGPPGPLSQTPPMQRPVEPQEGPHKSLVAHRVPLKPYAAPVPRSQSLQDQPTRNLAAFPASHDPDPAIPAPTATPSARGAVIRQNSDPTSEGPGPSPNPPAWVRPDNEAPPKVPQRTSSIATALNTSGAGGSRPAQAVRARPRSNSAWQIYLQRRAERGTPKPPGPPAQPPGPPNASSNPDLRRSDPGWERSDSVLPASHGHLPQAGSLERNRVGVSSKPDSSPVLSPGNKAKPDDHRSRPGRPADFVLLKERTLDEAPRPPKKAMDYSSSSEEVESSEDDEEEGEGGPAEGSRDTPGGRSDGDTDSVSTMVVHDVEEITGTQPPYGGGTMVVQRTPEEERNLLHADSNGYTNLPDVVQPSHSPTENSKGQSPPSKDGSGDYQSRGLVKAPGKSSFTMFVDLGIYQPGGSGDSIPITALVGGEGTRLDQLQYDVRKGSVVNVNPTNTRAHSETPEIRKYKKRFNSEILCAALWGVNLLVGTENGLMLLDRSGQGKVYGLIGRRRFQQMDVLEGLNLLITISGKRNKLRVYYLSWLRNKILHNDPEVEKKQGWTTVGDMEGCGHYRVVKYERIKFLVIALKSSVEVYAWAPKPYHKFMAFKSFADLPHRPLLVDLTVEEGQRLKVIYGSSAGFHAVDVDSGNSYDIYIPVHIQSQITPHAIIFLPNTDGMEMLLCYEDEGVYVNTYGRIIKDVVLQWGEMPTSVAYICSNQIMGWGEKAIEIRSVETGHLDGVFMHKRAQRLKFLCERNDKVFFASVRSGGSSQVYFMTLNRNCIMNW
MAP kinase-activated protein kinase 2 (Homo sapiens), sequence (P49137 whole entry, looked up): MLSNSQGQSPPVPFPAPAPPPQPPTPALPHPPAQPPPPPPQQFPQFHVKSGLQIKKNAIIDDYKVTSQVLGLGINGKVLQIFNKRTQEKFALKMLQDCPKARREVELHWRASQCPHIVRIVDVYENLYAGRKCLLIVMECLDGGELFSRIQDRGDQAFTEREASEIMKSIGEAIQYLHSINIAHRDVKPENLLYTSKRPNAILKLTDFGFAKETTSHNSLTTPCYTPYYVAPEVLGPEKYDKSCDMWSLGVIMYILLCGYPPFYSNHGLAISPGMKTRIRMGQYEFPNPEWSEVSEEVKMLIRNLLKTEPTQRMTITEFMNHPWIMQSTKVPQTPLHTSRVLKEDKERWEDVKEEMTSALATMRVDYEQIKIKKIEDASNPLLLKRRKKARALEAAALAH

SMILES | residual activity [1] [%] | residual activity [2] [%] | residual activity [3] [%] | residual activity [4] [%] | residual activity [5] [%] | residual activity [6] [%] | residual activity [7] [%] | residual activity [8] [%] | residual activity [9] [%] | residual activity [10] [%]
O=C(c1cc2cc(O)ccc2[nH]1)c1cc2cc(O)ccc2[nH]1 | 51 | 40 | 5 | 80 | 26 | 27 | 3 | 21 | 4 | 
O=C1Nc2ccc(Cl)cc2/C1=C/c1cc(Cl)c(O)c(Cl)c1 | 71 | 69 | 35 | 99 | 49 | 60 | 46 | 35 | 35 | 61
CSc1nc(-c2ccc(F)cc2)c(-c2ccnc(NC(C)c3ccccc3)c2)[nH]1 (centres undefined) | 98 | 94 | 76 |  |  | 88 | 61 |  | 59 | 
COc1cc2ncnc(Nc3cccc(Cl)c3)c2cc1OC | 105 |  | 83 | 114 | 71 | 89 | 59 |  | 76 | 65
CN([C@@H](Cc1ccc(OS(=O)(=O)c2cccc3cnccc23)cc1)C(=O)N1CCN(c2ccccc2)CC1)S(=O)(=O)c1cccc2cnccc12 |  | 99 | 98 |  |  |  |  |  |  | 78
O=c1cc(N2CCNCC2)oc2c(-c3ccccc3)cccc12 | 85 | 82 | 89 | 99 | 89 | 80 | 78 | 104 | 99 | 89
Cn1sc(=O)n(Cc2ccccc2)c1=O | 93 | 76 | 70 | 96 |  | 88 | 65 | 96 | 91 | 
COc1cc2nccc(Oc3ccc(NC(=S)NC(=O)c4ccccc4C)cc3)c2cc1OC | 66 | 81 | 75 | 86 | 68 | 98 | 84 | 77 | 69 | 56
NCCNc1ncc(C(N)=O)c(Nc2cccc(C(F)(F)F)c2)n1 | 49 | 72 | 30 | 73 | 25 |  |  |  |  | 72
O=C(Nc1nc2ccccc2n1CCN1CCOCC1)c1cccc([N+](=O)[O-])c1 |  | 80 | 81 | 66 | 81 | 65 | 45 |  |  | 84
CN(C)S(=O)(=O)c1ccc2c(c1)/C(=C/c1cc3c([nH]1)CCCC3)C(=O)N2 | 92 | 24 | 17 |  | 83 |  | 95 | 124 | 97 | 92
Nc1n[nH]c2nc3ccccc3nc12 |  | 75 | 74 | 87 | 85 | 97 | 70 |  |  | 94
CCCC(=O)Oc1ccc2[nH]c(C(=O)c3cc4ccccc4[nH]3)cc2c1 | 87 | 80 | 84 | 93 | 100 | 88 | 87 | 82 | 82 | 94
CC(C)(C)c1nc2c3ccc(F)cc3c3c(=O)[nH]ccc3c2[nH]1 | 62 | 29 | 14 | 66 | 20 | 2 | 2 | 81 | 78 | 
CC(C)[C@H](CO)Nc1nc(Nc2cc(N)cc(Cl)c2)c2ncn(C(C)C)c2n1 | 117 | 92 | 38 |  |  |  |  |  | 73 | 
N#C/C(=C\c1ccc(O)c(O)c1)C(=O)NCc1ccccc1 | 77 | 85 | 88 |  |  | 80 | 72 |  | 84 | 
O=c1cc(N2CCOCC2)oc2c1ccc1ccccc12 | 87 | 93 | 89 |  | 92 | 92 | 91 | 102 | 110 | 109
O=C1NC(=O)C(c2cn(CCCO)c3ncccc23)=C1c1cnccn1 | 93 | 81 | 79 |  |  | 78 | 68 |  |  | 100
O=C(c1ccccc1)c1ccc(N2CCOCC2)cc1O | 89 | 93 | 83 | 80 | 90 | 85 | 65 | 85 | 60 | 93
Nc1ncnc2c1c(-c1ccc(Oc3ccccc3)cc1)cn2C1CCCC1 | 77 | 74 | 54 | 48 | 24 | 72 | 31 | 93 | 82 | 84
O=C(CCCc1ccc(-c2ccccc2F)cc1)Nc1ccc(O)cc1 | 76 | 102 | 94 | 103 | 111 | 100 | 77 | 111 | 102 | 
O=C1NC(=O)C(c2c[nH]c3ccccc23)=C1c1c[nH]c2ccccc12 | 79 | 81 | 37 | 34 | 7 | 80 | 27 |  | 41 | 
Nc1ncnc2[nH]nc(Nc3ccc(F)cc3)c12 | 95 |  | 69 | 60 | 23 |  | 51 |  | 48 | 112
O=C(O)/C=C/c1cc(Br)c(Br)c(Br)c1Br | 79 | 104 | 82 | 106 | 65 | 82 | 80 | 105 | 87 | 82
CC(C)c1nn(-c2c(Cl)cccc2Cl)c2nc(Cc3ccc(OCCO)cc3)[nH]c(=O)c12 | 89 | 80 | 47 | 82 |  | 65 | 67 | 97 | 93 | 91
O=C(NC(NC(=S)Nc1ccc(F)c([N+](=O)[O-])c1)C(Cl)(Cl)Cl)C(c1ccccc1)c1ccccc1 (centres undefined) | 78 | 96 | 80 |  |  | 76 | 76 |  |  | 
